For eight compounds, growth inhibition results are on record in PubChem BioAssay (NCI).

A short description of assay [1]: NCI Yeast Anticancer Drug Screen. Data for the rad50 strain (AID 155).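 Note: 0% = growth of vehicle-only cultures of the same strain.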 To be noted: S. cerevisiae rad50 strain growth inhibition, stronger effect = higher value. In short, it runs like this:
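Growth of the mutant yeast was measured after compound exposure and referenced to vehicle-treated cultures.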

A short description of assay [2]: NCI Yeast Anticancer Drug Screen. Data for the mec2-1 strain (AID 157). The conditions noted are these: S. cerevisiae mec2-1 strain, stronger effect = higher value. In short, it runs like this:
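Growth inhibition is read against vehicle-treated controls after compound exposure of the mec2-1 yeast strain, which is defective in DNA damage repair or cell cycle control.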

Assay [3] can be described thus: NCI Yeast Anticancer Drug Screen. Data for the sgs1 mgt1 strain (AID 161).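 Note: 0% = growth of cultures given vehicle only.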 To be noted: S. cerevisiae sgs1 mgt1 strain, stronger effect = higher value. In short, it runs like this: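 Growth of a repair-deficient yeast mutant was monitored after compound treatment and expressed as inhibition relative to vehicle-treated cultures.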
Assay [4] in a line: NCI Yeast Anticancer Drug Screen. Data for the cln2 rad14 strain (AID 165).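 Note: 0% = growth equal to vehicle treated cultures.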 To be noted: S. cerevisiae cln2 rad14 strain, stronger effect = higher value. In short, it runs like this:
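Growth inhibition, relative to vehicle-treated controls, is the read-out. The test organism is a yeast strain with defined genetic alterations, cln2 rad14.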

A short description of assay [5]: NCI Yeast Anticancer Drug Screen. Data for the bub3 strain (AID 167). The conditions noted are these: S. cerevisiae bub3 mutant strain, stronger effect = higher value. In outline: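 Whole-cell yeast assay. The mutant strain was incubated with compounds, and growth inhibition was determined by comparison with vehicle-treated cells.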
A short description of assay [6]: NCI Yeast Anticancer Drug Screen. Data for the mlh1 rad18 strain (AID 175). The conditions noted are these: S. cerevisiae mlh1 rad18 strain growth inhibition, stronger effect = higher value. In outline:
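Cells of a genetically altered yeast strain, deficient in DNA damage repair, were treated with compound. Their growth was then compared with that of vehicle-treated cultures to give inhibition.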

The mark [7] stands for this setting: at 5.0 µM (retest, dose inferred, filed as 0.5).
Where [8] appears, read: at 50.0 µM (retest, dose inferred, filed as 5.0).

Several values for one entry are separate records, joined by “and”; a condition that tells them apart may be missing. Equal values may be shown once. This is part of a sample that, as a whole, favours compounds with a hit. Of some 79,000 tested, about 15% had one in any assay. Where a structure was tested more than once in an assay, its records may differ in their call. Activity calls are given as the source filed them. Cut-off read from the data, not from the text of the source: active = growth inhibition above about 70%; inactive = the rest.

In the case of `COc1cc(C[C@H]2c3cc(OC)c(OC)c(O)c3CCN2C)c(Oc2cc3c(cc2OC)-c2c(OC)c(OC)c(OC)c4c2C(C3)N(C)CC4)cc1OC` (some centres undefined) (tested in a mixture with another compound), the growth inhibition in assay [1] (setting [7]) is -2% (inactive); in assay [1] (setting [8]), 40% (inactive); in assay [1] (at 50.0 µM) it was 64.7% (inactive); in assay [2] (setting [7]) it was -1% (inactive); in assay [2] (setting [8]) it was 52% (inactive); in assay [2] (at 50.0 µM), 33.5% (inactive). For the same compound, the growth inhibition in assay [3] (setting [7]) is -6% (inactive); in assay [3] (setting [8]) it was 36% (inactive); in assay [3] (at 50.0 µM), 47.8% (inactive); in assay [4] (setting [7]) it was -7% (inactive); in assay [4] (setting [8]), 44% (inactive); in assay [4] (at 50.0 µM), 44.8% (inactive). The growth inhibition in assay [5] (setting [7]) was 3% (inactive); in assay [5] (setting [8]), 39% (inactive); in assay [5] (at 50.0 µM), 61.5% (inactive); in assay [6] (setting [7]), -5% (inactive); in assay [6] (setting [8]) it was 96% (active); in assay [6] (at 50.0 µM), 80% (active).
Turning to `CC(Cl)CN(C)C` (centres undefined), the growth inhibition is 24% (inactive) in assay [1] (setting [7]); 74% (active) in assay [1] (setting [8]); 75.3% (active) and 30.4% (inactive) in assay [1] (at 50.0 µM); -5% (inactive) in assay [2] (setting [7]); 13% (inactive) in assay [2] (setting [8]); 1.1% (inactive) and -17.4% (inactive) in assay [2] (at 50.0 µM). Further, the growth inhibition in assay [3] (setting [7]) is 25% (inactive); in assay [3] (setting [8]), 57% (inactive); in assay [3] (at 50.0 µM), 54.5% (inactive) and 33.9% (inactive); in assay [4] (setting [7]), -1% (inactive); in assay [4] (setting [8]), 3% (inactive); in assay [4] (at 50.0 µM) it was -55.5% (inactive) and 7.95% (inactive). Besides, the growth inhibition was -8% (inactive) in assay [5] (setting [7]); -10% (inactive) in assay [5] (setting [8]); -20.4% (inactive) and -16.6% (inactive) in assay [5] (at 50.0 µM); 11% (inactive) in assay [6] (setting [7]); 37% (inactive) in assay [6] (setting [8]); 57% (inactive) and 18.3% (inactive) in assay [6] (at 50.0 µM).
Regarding `CC(=O)C1CCC2C3CCC4CC([N+]5(C)CCCCC5)CCC4(C)C3CCC12C` (centres undefined), the growth inhibition in assay [1] (setting [7]) is 2% (inactive); in assay [1] (setting [8]), 29% (inactive); in assay [1] (at 50.0 µM), 82.3% (active); in assay [2] (setting [7]), 17% (inactive); in assay [2] (setting [8]) it was 71% (active); in assay [2] (at 50.0 µM) it was 79.9% (active). The growth inhibition in assay [3] (setting [7]) was 10% (inactive); in assay [3] (setting [8]), 87% (active); in assay [3] (at 50.0 µM) it was 97.5% (active); in assay [4] (setting [7]) it was 8% (inactive); in assay [4] (setting [8]), 31% (inactive); in assay [4] (at 50.0 µM) it was 81.1% (active). In addition, the growth inhibition in assay [5] (setting [7]) is 8% (inactive); in assay [5] (setting [8]) it was 64% (inactive); in assay [5] (at 50.0 µM) it was 86.5% (active); in assay [6] (setting [7]) it was 18% (inactive); in assay [6] (setting [8]), 65% (inactive); in assay [6] (at 50.0 µM) it was 92% (active).
Turning to `Cc1cc([N+](=O)[O-])c(O)c([N+](=O)[O-])c1C`, the growth inhibition in assay [1] (setting [7]) was 2% (inactive); in assay [1] (setting [8]), 71% (active); in assay [1] (at 50.0 µM), 67.5% (inactive); in assay [2] (setting [7]), 12% (inactive); in assay [2] (setting [8]), 47% (inactive); in assay [2] (at 50.0 µM), 26.6% (inactive). For the same compound, the growth inhibition was 3% (inactive) in assay [3] (setting [7]); 70% (active) in assay [3] (setting [8]); 62.5% (inactive) in assay [3] (at 50.0 µM); -42% (inactive) in assay [4] (setting [7]); 34% (inactive) in assay [4] (setting [8]); 45.4% (inactive) in assay [4] (at 50.0 µM). The growth inhibition in assay [5] (setting [7]) was 11% (inactive); in assay [5] (setting [8]), 58% (inactive); in assay [5] (at 50.0 µM) it was 63.2% (inactive); in assay [6] (setting [7]), -7% (inactive); in assay [6] (setting [8]) it was 90% (active); in assay [6] (at 50.0 µM) it was 54.1% (inactive).
Take `S=c1[nH]c2ccccc2s1`: the growth inhibition in assay [1] (setting [7]) is -8% (inactive); in assay [1] (setting [8]), 45% (inactive); in assay [1] (at 50.0 µM) it was 3.25% (inactive) and 53.4% (inactive); in assay [2] (setting [7]), -7% (inactive); in assay [2] (setting [8]), 52% (inactive); in assay [2] (at 50.0 µM), -22.3% (inactive) and 30.1% (inactive). For the same compound, the growth inhibition in assay [3] (setting [7]) was -3% (inactive); in assay [3] (setting [8]), 51% (inactive); in assay [3] (at 50.0 µM) it was 15.8% (inactive) and 62% (inactive); in assay [4] (setting [7]), -12% (inactive); in assay [4] (setting [8]), 1% (inactive); in assay [4] (at 50.0 µM) it was -11.1% (inactive) and 11.7% (inactive). Besides, the growth inhibition in assay [5] (setting [7]) was -4% (inactive); in assay [5] (setting [8]), 29% (inactive); in assay [5] (at 50.0 µM), 8.85% (inactive) and 55.8% (inactive); in assay [6] (setting [7]), -7% (inactive); in assay [6] (setting [8]) it was 38% (inactive); in assay [6] (at 50.0 µM), 4.95% (inactive) and 71.9% (active).
Consider `Cc1cccc2cc3ccccc3cc12`, for which the growth inhibition was 29% (inactive) in assay [1] (setting [7]); 99% (active) in assay [1] (setting [8]); 95.3% (active) in assay [1] (at 50.0 µM); 50% (inactive) in assay [2] (setting [7]); 99% (active) in assay [2] (setting [8]); 97% (active) in assay [2] (at 50.0 µM). For the same compound, the growth inhibition in assay [3] (setting [7]) is 43% (inactive); in assay [3] (setting [8]), 99% (active); in assay [3] (at 50.0 µM) it was 85.9% (active); in assay [4] (setting [7]) it was 58% (inactive); in assay [4] (setting [8]) it was 99% (active); in assay [4] (at 50.0 µM), 91.1% (active). Moreover, the growth inhibition in assay [5] (setting [7]) was 68% (inactive); in assay [5] (setting [8]), 99% (active); in assay [5] (at 50.0 µM) it was 95.7% (active); in assay [6] (setting [7]), 70% (active); in assay [6] (setting [8]), 99% (active); in assay [6] (at 50.0 µM) it was 96.9% (active).
For `FC(F)(F)C1(C(F)(F)F)O[Te]2(OC1(C(F)(F)F)C(F)(F)F)OC(C(F)(F)F)(C(F)(F)F)C(C(F)(F)F)(C(F)(F)F)O2`, the growth inhibition in assay [1] (setting [7]) was 10% (inactive); in assay [1] (setting [8]), 79% (active); in assay [1] (at 50.0 µM), 63.7% (inactive); in assay [2] (setting [7]), 10% (inactive); in assay [2] (setting [8]), 89% (active); in assay [2] (at 50.0 µM) it was 96.3% (active). Also, the growth inhibition in assay [3] (setting [7]) is 23% (inactive); in assay [3] (setting [8]) it was 86% (active); in assay [3] (at 50.0 µM), 95.5% (active); in assay [4] (setting [7]), 14% (inactive); in assay [4] (setting [8]), 84% (active); in assay [4] (at 50.0 µM), 90.2% (active). For the same compound, the growth inhibition was 20% (inactive) in assay [5] (setting [7]); 96% (active) in assay [5] (setting [8]); 89.2% (active) in assay [5] (at 50.0 µM); 11% (inactive) in assay [6] (setting [7]); 91% (active) in assay [6] (setting [8]); 92% (active) in assay [6] (at 50.0 µM).
Turning to `O=C(CCN1CC1)NCCc1ccccc1`, the growth inhibition was -152% (inactive) in assay [1] (setting [7]); 90% (active) in assay [1] (setting [8]); 96.6% (active) in assay [1] (at 50.0 µM); -44% (inactive) in assay [2] (setting [7]); 48% (inactive) in assay [2] (setting [8]); 83.3% (active) in assay [2] (at 50.0 µM). The growth inhibition in assay [3] (setting [7]) was -59% (inactive); in assay [3] (setting [8]), 84% (active); in assay [3] (at 50.0 µM) it was 58% (inactive); in assay [4] (setting [7]), -60% (inactive); in assay [4] (setting [8]), 73% (active); in assay [4] (at 50.0 µM), 83.7% (active). In addition, the growth inhibition in assay [5] (setting [7]) is -72% (inactive); in assay [5] (setting [8]), 87% (active); in assay [5] (at 50.0 µM) it was 67.8% (inactive); in assay [6] (setting [7]) it was -143% (inactive); in assay [6] (setting [8]), 90% (active); in assay [6] (at 50.0 µM), 93.7% (active).
